In the library only some 2.5% were active in any assay of this set; here they are far more common.
PAX8 reporter = lowers PAX8-driven luciferase in RMG-I cells. RMG-I TPO-luciferase reporter, SteadyGlo, 24 h. inhibition, % at 12.6 µM. 1.2% of 360,000 active;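 active = mean replicate inhibition at least 60% with every replicate also reaching 60%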;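 also: luciferase light reporting Pax8 driven TPO promoter activity; plate controls were median of neutral control wells for no effect and mitoxantrone controls for full effect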
HIV Env fusion = blocks HIV Env-driven cell-cell fusion | HeLa-JRFL Env/CEM21 cell fusion, luciferase | inhibition, % at 12.3 µM | 1.1% of 360,000 active | AID 651610;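 active = mean replicate inhibition score of at least 50 and every replicate individually at or above 50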;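 also: 0% = plate neutral controls and 100% = maraviroc near 300 nM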
F508del corr = correctors of CFTR F508del function in bronchial epithelial cells; activity (quench increase), % at 7.58 µM; CFBE cells, YFP halide quenching; stimulated with forskolin plus potentiator P3; % fluorescence drop versus neutral controls; 0.36% of 350,000 active; AID 720511;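 active = mean added fluorescence quench of at least 8% versus neutral control, with both replicates also reaching 8%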;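 also: cells transiently co-express mutant CFTR-F508del with the halide-sensitive YFP; corrector assay measuring rescue of mutant channel to the surface after 24 h compound exposure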
FXN GAA850 act = frataxin GAA850 promoter activation; HEK293 lucGAA850 FXN promoter luciferase reporter, 24 h; percent of 10 µM SAHA response; activation, % at 6 µM; 0.56% of 360,000 active; AID 540364;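 active = activation above the average of all compounds screened plus 3 SD, cutoff fixed separately per campaign, cut at about 7.5% in these data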;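 also: 0% = DMSO wells and 100% = 10 µM SAHA wells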
EWS-Fli block = inhibitors of EWS/Fli oncoprotein transcriptional activity | 0.67% of 350,000 active | A673 NR0B1-luciferase reporter, viability-normalised | inhibition, % at 12.6 µM | AID 651661;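 active = mean inhibition of at least 50% after viability correction, with every replicate also passing that limit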;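 also: firefly luciferase signal divided by Alamar Blue viability fluorescence both relative to DMSO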
* hit, by the source's call; i = inactive; . = not tested or not shown; [ ] = dose if it differs, or a comment.

SMILES | PAX8 reporter | HIV Env fusion | F508del corr | FXN GAA850 act | EWS-Fli block
O=C(C[C@@H]1CC[C@@H]2[C@H](COC[C@H](O)CN2Cc2cccc(C(F)(F)F)c2)O1)NCc1ccncc1 | 12 | . | 0 | . | 3
CN(N=Nc1nc[nH]c1C(N)=O)C1CCCCC1 | 100* | 56* | 2 | . | -11
CO[C@H]1CN(C)C(=O)c2cc(NC(C)=O)ccc2OC[C@@H](C)N(Cc2nccs2)C[C@H]1C | . | 70*[16.7 µM] | 1 | . | -4
O=C1CN(S(=O)(=O)c2cc(Br)ccc2Br)CCN1 | -8 | -5 | 2 | 4 | -4
COC(=O)[C@H]1[C@H](CO)[C@H]2Cn3c(ccc(-c4cncnc4)c3=O)[C@H]2N1C(=O)C1CCC1 | -64 | . | -1 | . | 5
Cc1ccc2[nH]c(-c3cccc(F)c3)cc(=O)c2c1 | 9 | . | 4 | 1 | 57*
COc1cc(/C=C2\N=C(c3ccccc3)NNC2=O)cc(OC)c1OC | 44 | -126 | 7 | -2 | 56*
Cc1ccnc(NC(=O)c2cc3ccccc3o2)c1 | 58 | 38 | 0 | -7 | 75*
O=c1cc(-c2cccc(F)c2)[nH]c2ccccc12 | 57 | -140 | 3 | 1 | 66*
CC(C)(C)OC(=O)CC[C@@H](C(=O)N1CCN(C(=O)OC(C)(C)C)CC1)n1cc(C(Cc2ccc(O)cc2)NC(=O)OC(C)(C)C)nn1 (stereo partly drawn) | 3 | 62* | 4 | 0 | 3
Cc1ccc(S(=O)(=O)N[C@H]2C=C[C@@H](CC(=O)N3CCC(Cc4ccccc4)CC3)O[C@H]2CO)cc1 | -36 | 56*[16.7 µM] | 0 | . | -1
O=C(C1CCCCC1)N1CCCC(c2nc3c(nnn3Cc3ccccc3)c(=O)[nH]2)C1 (stereo not drawn) | . | 79* | . | 3 | .
O=C(NCc1ccccc1)C1=C[C@@H](c2csc3ccccc23)C[C@@H](OCCCCO)O1 | 77* | 81* | 3 | . | 34
CN(C)C(=O)C[C@@H]1C=C[C@@H](NC(=O)C2CCOCC2)[C@@H](CO)O1 | . | . | -1 | . | .
O=C(CCl)N(c1ccccc1)C1CCCCC1 | 103* | 11 | -9 | -11 | 35
O=C(c1ccc(F)cc1)N1CC(=O)N2[C@@H](CO)[C@@H](c3ccc(C#CC4CCCC4)cc3)[C@@H]2C1 | . | . | 0 | . | 1
Oc1ccc(/C=C/c2ccc3ccccc3n2)cc1 | 58 | -51 | 1 | -4 | 79*
O=C(NCCOc1ccccc1)c1ccccc1Cl | -42 | -3 | 2 | 4 | -32
COc1ccc2[nH]c(-c3cccc(F)c3)cc(=O)c2c1 | -6 | i | 3 | 2 | 30
COC(=O)CN1C(c2ccc(OC)cc2)=Nc2ccc(Cl)cc2C1c1ccccc1 (stereo not drawn) | -38 | 1 | . | 4 | .
COc1ccccc1CN(Cc1nc2ccccc2c(=O)[nH]1)S(=O)(=O)c1ccc2ccccc2c1 | . | 98* | . | -13 | .
CN(C(=O)COc1ccccc1C(=O)NCCOc1ccccc1)c1ccccc1 | 74* | 12 | . | -10 | .
CC1CCC(C(C)C)C(OC(=O)C[n+]2cc(-c3ccc(Cl)cc3)n3c2CCCCC3)C1 (stereo not drawn) | 102* | 60* | . | -2 | 49
COC(=O)C1=CN(c2ccc3c(c2)OCO3)C(N)=C(C#N)C1c1cccc(F)c1 (stereo not drawn) | -5 | -14 | 11* | . | 56*
CN(C)N=Nc1nc[nH]c1C(N)=O | 102* | 38 | -5 | 1 | -3
SMILES | PAX8 reporter | HIV Env fusion | F508del corr | FXN GAA850 act | EWS-Fli block
COc1ccc(-c2cc(=O)c3ccccc3[nH]2)cc1 | -37 | -5 | 2 | 2 | -31
COc1ccc(S(=O)(=O)N(C)C[C@@H]2OCCCC[C@@H](C)Oc3ccc(NC(=O)C4CCCCC4)cc3C(=O)N([C@@H](C)CO)C[C@@H]2C)cc1 | 27 | -15[16.7 µM] | 0 | . | 6
CCCN1C(=O)/C(=C/c2ccc(N3CCCC3)c(C)c2)NC1=S | -37 | -44 | . | 0 | .
CN1C(=O)c2cc(NC(=O)c3cnccn3)ccc2OC[C@@H]2O[C@@H](CC(=O)N[C@@H]3CCN(Cc4ccccc4)C3)CC[C@H]21 | -16 | . | 1 | . | 2
COCC(=O)N1[C@H](CO)[C@H](c2ccccc2)C12CN(C(=O)Nc1ccccc1F)C2 | -5 | . | -4 | . | 2
C/C=C/c1ccc([C@@H]2[C@@H](C#N)N(c3ncc(CC)s3)[C@H]2CO)cc1 | -4 | -3[16.7 µM] | -2 | . | 5
CCS(=O)(=O)N1CCCCN2[C@@H](CO)[C@@H](c3ccc(C4=CCCC4)cc3)[C@@H]2C1 | -12 | . | 1 | . | 9
C(=C\c1ccc2ccccc2n1)/c1ccccc1 | -7 | -162 | -33 | -2 | 74*
O=c1c(Br)ccc(Br)cc1Br | 118* | 25 | -3 | -16 | 37
S=C(NN=C1CCCCC1=NNC(=S)N1CCOCC1)N1CCOCC1 | 11 | 67* | -4 | . | -19
COc1cccc(S(=O)(=O)N(C)C[C@@H]2OCc3ccccc3-c3ccccc3C(=O)N([C@H](C)CO)C[C@H]2C)c1 | 3 | 3[16.7 µM] | 0 | . | 2
O=C1c2cccc(NCCNCCO)c2C(=O)c2cccc(NCCNCCO)c21 | 10 | 59* | 5 | -3 | 59*
Fc1ccc(-c2csc3ncnc(N4CCc5ccccc5C4)c23)cc1 | 70* | . | 0 | 2 | 8
CN(C)/C=C/C(=O)c1ccccc1 | -34 | -52 | 0 | -1 | -10
CCCC(=O)Nc1ccc2c(c1)C(=O)N(C)C[C@@H](OC)[C@@H](C)CN(Cc1nccs1)[C@@H](C)CO2 | -4 | 58*[16.7 µM] | 1 | . | 5
CN1/C(=C\C(=S)Nc2ccccc2)C(C)(C)c2ccccc21 | 19 | 53* | -1 | 1 | 1
CN(C)c1ccc(/C=C/c2ccc3ccccc3n2)cc1 | . | . | . | -12 | .
COC(=O)C1=CN(c2ccc(OC)cc2OC)C(N)=C(C#N)C1c1ccccc1F (stereo not drawn) | 22 | -172 | 9.8* | . | 53*
O=C(CN1CCOCC1)N1CC2(C1)[C@H](c1ccccc1)[C@H](CO)N2Cc1ccc(F)cc1 | -5 | . | -1 | . | 7
Cc1ccc(S(=O)(=O)N(C)C[C@H]2Oc3ccc(NS(=O)(=O)c4cccs4)cc3CC(=O)N([C@H](C)CO)C[C@@H]2C)cc1 | -30 | 4[16.7 µM] | 0 | . | 10
COc1ccc(CCCC(=O)NCCc2ccccc2)c(C)c1 | -13 | 89* | -2 | 2 | 0
Cc1ccc(C(=O)CSC2=C(C#N)C(c3ccco3)C3=C(CCCC3=O)N2)cc1 (stereo not drawn) | 4 | -180 | . | -5 | .
